Measurements: PubChem BioAssay AID430 (Sanford-Burnham Center for Chemical Genomics, 2006)
Screen size: about 63,000 compounds; about 1,100 (1.7%) were called active. For the sample, actives were picked, then their nearest neighbours and some compounds at random. Entries with a potency or affinity are not part of this list. A number with no mark means an inactive call. No stated cut-off is given here; in the data, active means cytotoxicity above about 50%; inactive means the rest.

Test: cytotoxicity in HPDE-C7 cells, cell-based, fluorescence, HTS (AID 430);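 further: cells exposed to compound for 48 hours before viability readout; 0% = vehicle and 100% = reference cytotoxic drug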
Conditions: HPDE-C7 pancreatic duct cells viability, at 10 µM, hits give high values

Compound	cytotoxicity
CCC(O)c1cc2c(cc1NC(=O)c1ccc(C)cc1)OCCO2 (stereo not given)	-1.6%
O=C(c1ccncc1)N1CCN(C(=O)c2cccs2)CC1	-5.3%
O=C(c1ccc(S(=O)(=O)N2CCC(c3nc4ccccc4s3)CC2)cc1)N1CCOCC1	1.1%
O=C(COC(=O)CCC(=O)c1ccc2c(c1)OCCO2)NCc1ccc2c(c1)OCO2	-8.4%
CN(c1ccc(C(=O)NCc2ccco2)cc1)S(C)(=O)=O	0.7%
COc1ccc(C(C#N)N2CCCCC2)cc1OC (stereo not given)	-1.7%
C=C(C)COc1ccc(-c2nc(N)ncc2Oc2ccc(OC)cc2)c(O)c1	-10.3%
COc1ccccc1-c1cc(-c2cc(Cl)ccc2O)n[nH]1	-8%
O=C(c1cc2cc(Cl)ccc2oc1=O)N1CCCC1	-1.3%
Cc1ccc(Nc2cc(C)nn2-c2nc(C)cc(=O)[nH]2)cc1	102% (active)
Fc1ccc(Br)cc1C1C=C(c2cccnc2)Nc2ncnn21 (stereo not given)	16.3%
O=C1N(S(=O)(=O)c2ccccc2F)C(=O)C2(CCCC2)N1S(=O)(=O)c1ccccc1F	-2.1%
Cc1ccc(NCc2nnc(SCC(=O)Nc3cccc(O)c3)n2CC2CCCO2)c(C)c1 (stereo not given)	8.8%
Cn1nnnc1Sc1nc(-c2cccnc2)nc2ccccc12	99.3% (active)
N#Cc1c(-c2ccccc2)cc(C2CC2)nc1N	-2.8%
CCCC1=C(C(=O)OCC)C(c2ccccc2OC)NC(=O)N1 (stereo not given)	-16.5%
CCc1cc2c(=O)c(-c3nc4ccccc4[nH]3)coc2cc1OC(=O)N1CCOCC1	-31.2%
N#CC1=C(N)C(C#N)(C#N)[C@H](c2ccoc2)[C@H]2CN(Cc3ccccc3)CC=C12	72% (active)
O=C1NC(NS(=O)(=O)c2ccccc2)(C(F)(F)F)C(=O)N1Cc1cccnc1 (stereo not given)	-8.4%
COc1ccc(-c2cn3cccnc3n2)cc1NC(=O)C1CCCC1	-13.7%
CCNc1sc(C(=O)c2cccs2)c(N)c1C#N	-12.7%
CNC(=O)C1CC(=O)N(Cc2ccc3c(c2)OCO3)C(=Nc2ccc(F)cc2)S1 (stereo not given)	3.4%
CCCCCCn1c(SCC(=O)OC)nc2c1c(=O)[nH]c(=O)n2C	3.9%
O=C(Nc1ccc2snnc2c1)N1CCN(c2ccccc2)CC1	-24.9%
Cc1ccc(S(=O)(=O)c2c(C)nn(C(C)(C)C)c2OC(=O)c2cccs2)cc1	-6.5%

Compound	cytotoxicity
O=C1CC(O)(C(F)(F)F)Oc2c1ccc1ccccc21 (stereo not given)	82.3% (active)
COc1cccc(C2=CC(c3ccccc3)n3nnnc3N2)c1 (stereo not given)	53.7% (active)
Oc1ccccc1-c1nnc(COc2ccc(Cl)cc2Cl)o1	35.9%
N#C/C(=C(/O)COC(=O)c1ccc2c(c1)OCCO2)c1nc2ccccc2[nH]1	24.1%
COc1ccc(C(=O)CSc2nnc(-c3ccco3)n2C)cc1	-10.7%
CCN1CCc2c(C#N)c(N3CCCCC3)nc(NCc3ccccc3)c2C1	30.7%
O=C(Nc1cccnc1)c1ccc(COc2ccccc2Br)o1	23.7%
COc1cccc(OC)c1-c1nn2c(-c3ccccc3Cl)nnc2s1	19.8%
COc1ccccc1NCCC(=O)OCC(=O)Nc1ccc(Cl)cn1	10.3%
CS(=O)(=O)N1CCC(C(=O)NCc2ccc(F)cc2Cl)CC1	-2.6%
CCc1nnc(NC(=O)NCN2C(=O)C3C4C=CC(C4)C3C2=O)s1 (stereo not given)	3%
Cc1ccc(C(=O)CSc2nnc(-c3ccco3)n2Cc2ccccc2)cc1	-16.2%
Cc1c(C(=O)OCC2CCCO2)[nH]c2c1C(=O)CC(c1ccco1)C2 (stereo not given)	62.4% (active)
CCOC(=O)C1CCCN(c2c(NCC3CCCO3)c(=O)c2=O)C1 (stereo not given)	-11.3%
Cc1ccc(NC(=O)Cn2c(C)cc(C)c(C#N)c2=O)c(Cl)c1	-6.5%
Cc1ccc(C2c3c(-c4ccccc4O)n[nH]c3C(=O)N2Cc2ccncc2)cc1 (stereo not given)	-3.9%
CC12CC(NC(=O)N1c1cccc(C(=O)NCc3ccc4c(c3)OCO4)c1)c1cc(Cl)ccc1O2 (stereo not given)	27.3%
CN1CCN(c2nc(Nc3cccc(C(F)(F)F)c3)nc(N3CCOCC3)n2)CC1	65.4% (active)
CCN(Cc1cc2cc(C)ccc2[nH]c1=O)C(=O)c1cccc(OC)c1	0.1%
CCc1cc2c3c(c(=O)oc2cc1OC)CCCC3	0%
O=C(Cc1ccc(-c2ccccc2)cc1)NCCN1CCOCC1	-11.8%
Cc1ccccc1OCC(O)Cn1c(N2CCN(c3ccccc3)CC2)nc2c1c(=O)[nH]c(=O)n2C (stereo not given)	82.9% (active)
FC(F)(F)c1cc(-c2ccco2)nc(-n2cnc3ccccc32)n1	0%
O=C1CSC(c2ccccc2F)N1c1cc(Cl)ccc1O (stereo not given)	9.2%
CCOC(=O)C1C(=O)CC(C)(O)C(C(=O)OCC)C1c1ccccc1OC (stereo not given)	-17.4%

Compound	cytotoxicity
CC(C)CCN1C(=O)CCC1(C)C(=O)NC1CCCCCC1 (stereo not given)	-16.5%
COc1ccc(Nc2oc(-c3ccccc3Cl)nc2C#N)cc1	57.9% (active)
COc1ccc(-c2nc(N)ncc2Oc2ccccc2Br)c(O)c1	-2.2%
COc1ccc(-n2nnnc2-c2cccc(OC)c2)cc1	68.4% (active)
O=C(Cn1cnnn1)Nc1ccccc1Cc1ccccc1	-2.5%
Cc1cc(C(=O)CSc2nnc(-c3ccccc3)n2C)c(C)n1C	5.7%
C=CCn1c2ccccc2c2nnc(SCCCn3c(=O)[nH]c4ccccc43)nc21	89.5% (active)
COc1ccc(S(=O)(=O)N2CCN(S(=O)(=O)c3ccc4c(c3)OCCO4)CC2)cc1C	-3.8%
CCCn1c(=O)c(C(=O)NCc2ccccn2)c(O)c2ccccc21	-12.9%
CC(=O)Nc1ccc(S(=O)(=O)c2ccc(N)cc2)cc1	-11%
COc1ccc(-c2nnc3sc(-c4ccccn4)nn23)cc1	-5.5%
Cc1[nH]nc2c1C(Cc1ccccc1)C(C#N)=C(N)O2 (stereo not given)	-12.3%
COc1ccc(C(O)c2coc3ccc(O)c(CN(C)C)c23)cc1 (stereo not given)	8.4%
CCCCOC(=O)CSc1nc(N)c(C#N)c(-c2ccc(OCC)cc2)c1C#N	5.1%
Nc1ccc2c(c1)-c1ccccc1S(=O)(=O)N2	14.6%
Clc1ccc(-n2ncc3c(NCc4ccco4)ncnc32)cc1	17.4%
CCOC(=O)c1c(CNCCN(CC)CC)n(C)c2cc(Br)c(OC)cc12	57.3% (active)
Cn1c(-c2ccc3c(c2)OCO3)cnc1NCc1ccccc1	-1.6%
Oc1ccccc1-c1cc(C(F)(F)C(F)F)[nH]n1	-15.5%
COc1ccc(C(=O)CSc2nnc(-c3ccccc3)o2)cc1	-13.3%
O=C(NC1CCS(=O)(=O)C1)c1cn(-c2ccccc2)nc1-c1ccccc1 (stereo not given)	59.8% (active)
CN(Cc1cnn(C)c1)C(=O)c1cc2ccccc2oc1=O	-0.7%
O=S(=O)(NCCC1=CCCCC1)c1cccc2nsnc12	-4.7%
Cc1cc(C)n2nc(SCC#N)nc2n1	1.5%
Nc1c(C(=O)NC2CCCC2)c2nc3ccccc3nc2n1/N=C/c1cccnc1	62.6% (active)

Compound	cytotoxicity
CN1CCN(c2nc(N3CCN(CCO)CC3)nc3ccccc23)CC1	-2.1%
CCn1c(Cc2ccccc2)nnc1SCC(=O)Nc1cc(C)on1	4.4%
C=CCNC(=O)C1CC(c2cccc(OC)c2)=NO1 (stereo not given)	-8.4%
COc1ccc(C2C(C(C)=O)=C(O)C(=O)N2C)c(OC)c1 (stereo not given)	6.1%
Cn1c(N2CCC(C(N)=O)CC2)nc2c1c(=O)n(Cc1ccc(Br)cc1)c(=O)n2C	28.6%
COC(=O)c1ccccc1NC(=O)c1cc2sccc2n1C	3.3%
O=c1oc2cc(O)ccc2c2c1CCCC2	30.9%
O=C(CN1CCCC1)N1c2ccccc2Sc2ccccc21	-13.6%
COc1ccc(N2C(=O)CSC23C(=O)Nc2ccccc23)cc1OC (stereo not given)	-18.4%
Cn1c(N)c(C(=O)COC(=O)C2(c3ccccc3F)CCCC2)c(=O)n(C)c1=O	-7%
CC(=O)c1c(C)[nH]c(C(=O)N2CCN(c3ncccn3)CC2)c1C	2.1%
CCOc1ccccc1NC(=O)CSc1nccn1-c1ccccc1	-12.5%
COc1ccc(N2CCN(CC(=O)Nc3nnc(-c4ccccc4)s3)CC2)cc1	50.3% (active)
CCCCc1ccc(CC(=O)O)cc1	-6.3%
COc1ccc(OC)c(NS(=O)(=O)c2ccc(SC)cc2)c1	36.3%
CCCSc1nc(C)c(CC(=O)OCC)c(=O)[nH]1	4%
COc1cc(S(=O)(=O)n2nnc3ccccc32)c(OC)cc1Cl	60.8% (active)
O=C(O)Cn1cc(C(=O)c2cccs2)c2ccccc21	-14%
CCn1c(Cc2ccc(OC)cc2)nnc1SCC(=O)Nc1nc2ccccc2s1	-6%
Cc1cccc(N2CCN(C(=O)c3ccc(Cl)c(S(=O)(=O)NCc4ccco4)c3)CC2)c1C	65.8% (active)
Cc1cccc(NC(=O)C2CCN(S(=O)(=O)c3c(C)nn(C)c3C)CC2)n1	1.6%
Cc1ccc(C2(C(F)(F)F)NC(=O)N3CCCN=C3S2)cc1 (stereo not given)	-18.8%
O=C(CN1CCN(Cc2ccccc2)CC1)Nc1ccc(Cl)cn1	3.5%
CCOc1ccc(NC(=O)CSc2nnc(Cc3cccn3C)n2-c2ccc(OC)cc2)cc1	-17.3%
Cc1ccc2[nH]c3c(c2c1)CCC3=O	-7.5%
